Experimental data taken from PubChem BioAssay AID602382 (Sanford-Burnham Center for Chemical Genomics, 2012).
The other results are listed elsewhere or left out. The source made the active and inactive calls. No rule for the calls is given here.

Experiment: beacon detection-step fluorescence artefacts – biochemical, fluorescent molecular beacon, artefact control for DNMT1 inhibitor project, dose response (AID 602382)
Settings: spectral interference counter-screen

| Structure (SMILES) | IC50 |
| --- | --- |
| CCOC(=O)C(NC(=O)CC(C)C)(Nc1sc2c(c1C(N)=O)CCCC2)C(F)(F)F (stereo not given) | > 99 µM (inactive) |
| O=C(COc1ccc(/C=N/NC(=O)c2ccc(O)cc2)cc1)Nc1ccc([N+](=O)[O-])cc1 | > 99 µM (inactive) |
| O=C(Oc1ccc(-c2nc(-c3ccccn3)no2)cc1)c1ccccc1 | > 99 µM (inactive) |
| Cc1ccc(/C=C/C(=O)Nc2ccc([N+](=O)[O-])c(NC(=O)/C=C/c3ccc(C)o3)c2)o1 | > 99 µM (inactive) |
| COc1ccc(Br)cc1/C=N/Nc1ccc(S(=O)(=O)Nc2ccccc2C(=O)O)cc1[N+](=O)[O-] | > 99 µM (inactive) |
| COc1ccc(Cc2nnc(NC(=O)Cc3cccs3)s2)cc1 | > 99 µM (inactive) |
| COc1ccc(C(=O)/C=C/c2ccc(-c3ccccc3)cc2)cc1CSCC(=O)O | > 99 µM (inactive) |
| Cc1ccccc1NC(=O)CN1C(=O)N/C(=C\c2cccn2-c2cccc(C(=O)O)c2)C1=O | > 99 µM (inactive) |
| NC(CSC(c1ccccc1)(c1ccccc1)c1ccc(-c2ccccc2)cc1)C(=O)O (stereo not given) | > 99 µM (inactive) |
| O=C(CSc1nc2ccccc2c(=O)[nH]1)Nc1nc(-c2ccc(Br)cc2)cs1 | > 99 µM (inactive) |
